Measured values from PubChem BioAssay (EPA / NIEHS).
Records with an inconclusive call do not appear. The source made the active and inactive calls. Rule for the calls: active = hit-call score of the fitted dose curve at least 0.9, where 1 is the maximum; inconclusive = response in the unintended direction; inactive = score below 0.9.

biological target: Oxysterols receptor LXR-alpha (Homo sapiens) (UniProt Q13133); assay: ATG_LXRa_TRANS: Attagene TRANS-FACTORIAL HepG2 Assay for human Liver X Receptor alpha (LXRa) (AID 2282980); conditions: HepG2 Attagene TRANS reporter, LXRa transactivation
Procedure, shortened: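 HepG2 cells transiently transfected with GAL4-UAS reporter units for chimeric NR-Gal4 proteins, exposed to chemicals for 24 h. Reporter mRNA quantified by RT-PCR and capillary electrophoresis; gain of signal fitted relative to DMSO.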

Oxysterols receptor LXR-alpha (Homo sapiens), sequence (Q13133 whole entry, looked up, the tested form may be a part): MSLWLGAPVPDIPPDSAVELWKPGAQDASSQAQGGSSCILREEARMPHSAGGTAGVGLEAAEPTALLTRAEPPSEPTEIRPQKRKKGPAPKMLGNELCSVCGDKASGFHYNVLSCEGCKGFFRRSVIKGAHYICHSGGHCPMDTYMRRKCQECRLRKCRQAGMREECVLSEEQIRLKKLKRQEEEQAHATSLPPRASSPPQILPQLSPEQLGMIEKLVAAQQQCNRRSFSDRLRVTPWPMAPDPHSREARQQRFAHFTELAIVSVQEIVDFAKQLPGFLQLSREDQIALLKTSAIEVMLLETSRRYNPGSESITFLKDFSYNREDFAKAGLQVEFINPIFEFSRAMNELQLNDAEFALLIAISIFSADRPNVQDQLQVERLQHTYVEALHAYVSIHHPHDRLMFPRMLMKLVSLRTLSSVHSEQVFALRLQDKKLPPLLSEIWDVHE

| Compound | outcome |
| --- | --- |
| Cc1ccc2c(c1)OCC(=O)CO2 | inactive |
| C=CC(=O)OCC(F)(F)C(F)(F)C(F)(F)C(F)(F)C(F)(F)C(F)(F)C(F)(F)C(F)F | inactive |
| C[Si](Cl)(Cl)CCC(F)(F)C(F)(F)C(F)(F)C(F)(F)C(F)(F)C(F)(F)F | inactive |
| FC(F)(F)C(F)(F)C(F)(F)CC1CO1 (stereo not given) | inactive |
| OCCCC(F)(F)C(F)(F)C(F)(F)C(F)(F)C(F)(F)C(F)(F)C(F)(F)C(F)(F)F | inactive |
| CNS(=O)(=O)C(F)(F)C(F)(F)C(F)(F)C(F)(F)C(F)(F)C(F)(F)C(F)(F)C(F)(F)F | inactive |
| O=C1c2ccccc2C(=O)c2c(Cl)cccc21 | inactive |
| O=C(Cl)C(F)(F)C(F)(F)C(F)(F)C(F)(F)C(F)(F)C(F)(F)F | inactive |
| OCC(O)CC(F)(F)C(F)(F)C(F)(F)C(F)(F)C(F)(F)C(F)(F)C(F)(F)C(F)(F)F (stereo not given) | inactive |
| Nc1c(Br)cc([N+](=O)[O-])cc1Br | inactive |
| CCCCCCCCCCCCCC[P+](CCCC)(CCCC)CCCC | inactive |
| CN(C)C(C)(C)CO | inactive |
| O=S(=O)(OCC(F)(F)F)C(F)(F)C(F)(F)C(F)(F)C(F)(F)F | inactive |
| CCCCOC(=O)C(C)O (stereo not given) | inactive |
| CCN(CC)c1ccc(N=Nc2ccccc2)cc1 | inactive |
